# From the supplement of paper PMC6555819
# Assays:
# Experiment in all cases: PBM binding z-score (relative to random genomic background probes); higher = stronger binding; sequences stand for … in GC…GCGATTGACAGCGTAGAATGAAGG
# [1] = test system: FXR:RXRa (NR concentration 270 nM, RXRa partner concentration 90 nM)
# Summary of the method: (§1)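 Scanned fluorescence from custom Agilent 4×180K protein-binding microarrays was regression-normalized. Binding z-scores use random background probes as reference. Ligand-free nuclear receptor dimers were incubated on the arrays for 1 h and detected with antibodies against each partner (one per run).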
# [2] = test system: LXRa:RXRa (NR concentration 270 nM, RXRa partner concentration 90 nM)
# Summary of the method: as §1
# [3] = test system: LXRa homodimer (NR concentration 270 nM)
# Summary of the method: as §1
# [4] = test system: LXRb:RXRa (NR concentration 270 nM, RXRa partner concentration 90 nM)
# Summary of the method: as §1
# [5] = test system: LXRb homodimer (NR concentration 270 nM)
# Summary of the method: as §1
# [6] = test system: PPARa:RXRa (NR concentration 270 nM, RXRa partner concentration 90 nM)
# Summary of the method: as §1
# [7] = test system: PPARg:RXRa (NR concentration 180 nM, RXRa partner concentration 90 nM)
# Summary of the method: as §1
# [8] = test system: PPARg:RXRa 270nM:90nM, anti-RXR (NR concentration 270 nM, RXRa partner concentration 90 nM)
# Summary of the method: as §1
# [9] = test system: PPARg:RXRa 30nM:10nM, anti-RXR (NR concentration 30 nM, RXRa partner concentration 10 nM)
# Summary of the method: as §1
# [10] = test system: PPARg:RXRa 90nM:30nM, anti-RXR (NR concentration 90 nM, RXRa partner concentration 30 nM)
# Summary of the method: as §1
Sequence,PBM binding z-score [1],PBM binding z-score [2],PBM binding z-score [3],PBM binding z-score [4],PBM binding z-score [5],PBM binding z-score [6],PBM binding z-score [7],PBM binding z-score [8],PBM binding z-score [9],PBM binding z-score [10]
CCTAGTTCGTCAGGAGGTCACACACCGGATATGA,3.66,4.1,2.37,3.64,1.22,4.28,2.29,3.03,1.04,2.19
ACTAGCAGGCCAAGGGTCACTCACGATTAGTCCG,2.5,2.67,0.186,2.74,-0.177,4.69,7.31,6.69,5.72,6.89
GATACATGGTCAAGGCCAGAGTACGCGTATTGAT,-0.39,-0.622,-0.276,-0.463,-0.821,-0.215,0.872,0.016,0.162,0.303
CTGCCAAGGTGAACAAGGTCGTTGATTACTATTC,0.873,0.86,-0.343,1.15,-0.569,2.25,0.839,1.1,-0.107,0.638
CGTCCAAGGACATAGGAGGTCAGTGAAGACAGAT,1.5,1.47,1.23,1.26,-0.58,2.02,0.76,0.564,0.000734,0.268
CCTACTGGGCCAAGGTCATCGATCAGTCAAAGCA,3.48,3.15,0.707,2.74,-0.415,4.23,4.52,4.7,2,4.15
ACTAGTTGGTCAGCTGATGTCACACACAATTCGG,0.0768,-0.317,-0.115,0.235,-0.112,0.0483,0.943,0.0634,0.0518,0.0179
CCTACTGGGGCATAAGGTTACCATAAGCCAGCCC,0.331,1.69,-0.117,0.717,-0.859,2.47,3.73,4.44,2.09,4.09
CCTAGTTGGTCAACGTCACACACGCTATAGGTAC,0.458,0.525,0.431,0.877,0.581,0.58,1.25,0.719,0.299,0.407
ATATGTAGGTTAGCTGGTGTCATTCAGACTAGGC,0.789,1.83,-0.106,0.765,0.392,2.74,3.47,2.8,0.962,2.2
CCTAGCAGGCCAGGGTCACACAAGCATTTCGCTT,2.57,2.38,-0.252,2.77,-0.795,4,2.01,2.57,0.18,1.59
ATCTCTAGGTAAGACTCAGTTCACTGAAGAACGC,0.642,0.841,0.58,0.734,0.669,0.739,0.313,0.623,0.222,0.475
GCATATAGGTAATACAACGTGAAAGTCCGATTGT,-0.622,-0.502,-0.205,-0.638,-0.368,0.333,1.02,0.49,0.28,0.431
CCTACTGGGCCAAACAGGTCATTGATGCCGATAA,0.606,0.905,0.657,1.55,-0.709,2.56,1.79,2.18,0.412,1.43
CCTACTGGGCCAAAAAGGGCATTGATGCCGATAA,-0.479,-0.109,-0.296,-0.0231,-1,1.12,0.538,1.32,-0.152,0.651
TATACAGGGTCAAAGGACAGAGTACGAATGTCGA,7.39,6.09,2.79,4.85,2.96,6.24,7.83,6.55,4.83,5.84
CCTCGGAGAACAACAGGAGGTCAGAGCTGCCAGA,0.847,1.87,1.86,1.46,-0.303,1.82,0.213,-0.135,-1.02,-0.29
TTACCAAGGTGAAGGTGGTTGATCCCTCTGTAGA,0.468,0.457,-0.29,0.0076,-0.769,1.41,0.605,1.37,0.889,1.13
ATATGTTGGTTAAGGGTCATTCAGGTTGGTTCGC,4.33,4.39,2.88,4.31,1.83,4.83,6.96,7.58,6.29,7.73
ACTAGCAGGACAAGTTTGGGTCACTCAAACAAAG,0.14,0.146,-0.00824,0.621,-0.0447,1.36,0.27,0.0968,-0.0869,-0.0203
TCTTGTAGATCAAACAGGTTAAGAAAGCCTGAGT,0.553,0.608,0.121,0.509,-0.073,1.1,-0.134,1.44,2.65,2.3
AGTGAAAGTTCACTAGGTAACGTAAGATTCAGCT,4.44,5.02,3.08,2.88,0.454,4.5,6.12,6.07,3.52,5.3
GCTTGCAGATCAAGGTTAAGAAAGACTAAGCTAA,-0.109,0.424,-0.386,0.358,-0.936,1.25,0.0724,0.872,0.0105,0.351
